In all, about 4,100 sequences were measured (“relative CpG methylation activity (normalised to average over all NNNCGNNN flanks)”: median about 0.94, highest 2% from about 1.9 on). The list comes from a sample in which the highest values are over-represented; it also holds similar and randomly drawn sequences.

The target of the assay is DNMT3B catalytic domain (mouse) (UniProt O88509). Briefly: relative CpG methylation activity (normalised to average over all NNNCGNNN flanks) (relative (1 = mean)); higher = more methylation of the central CpG. The following applies: system: in vitro, murine catalytic domain; CpG state: hemimethylated substrate pool; residues: 558-859. As to the method: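 Deep enzymology: a pool of dsDNA substrates with a central CpG flanked by 10 random nucleotides on each side was methylated by the murine DNMT3A or DNMT3B catalytic domain (0.8 mM SAM, 37 °C, 60 min). Methylation was then read out by hairpin ligation, bisulfite conversion and NGS. Values are the average methylation of each NNNCGNNN context (±3 flanks; the outer flanks are random and averaged over), normalised to the overall mean, so 1 = average activity.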
Sequence of DNMT3B catalytic domain (mouse) (O88509 558-859): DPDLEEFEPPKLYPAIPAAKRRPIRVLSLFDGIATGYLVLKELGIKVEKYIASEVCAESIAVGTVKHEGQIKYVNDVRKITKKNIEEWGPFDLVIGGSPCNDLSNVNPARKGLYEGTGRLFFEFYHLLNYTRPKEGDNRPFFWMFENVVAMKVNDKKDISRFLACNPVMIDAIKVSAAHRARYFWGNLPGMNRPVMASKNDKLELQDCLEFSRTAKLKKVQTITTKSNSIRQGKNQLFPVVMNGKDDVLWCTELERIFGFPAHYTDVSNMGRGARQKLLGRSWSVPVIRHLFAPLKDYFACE
Consider GCCCGGCT, for which the “relative CpG methylation activity” value came to 1.4.

On to ATACGGCC, for which the “relative CpG methylation activity” value amounted to 2.01.

In the case of CAACGATA, the “relative CpG methylation activity” value amounted to 1.77.

For ATTCGCAG, the “relative CpG methylation activity” value is 0.453.

Regarding TTACGGCA, the “relative CpG methylation activity” value worked out at 2.04.

Regarding CTTCGGGC, the “relative CpG methylation activity” value worked out at 2.18.

On to AAACGCGG, for which the “relative CpG methylation activity” value was found to be 1.24.

Take CTGCGTCA: the “relative CpG methylation activity” value was determined as 0.944.

Regarding GCCCGACG, the “relative CpG methylation activity” value is 1.16.

GCACGCTG: the “relative CpG methylation activity” value came out at 0.98.

As for CTCCGGCC, the “relative CpG methylation activity” value came to 1.94.

As to ACGCGATT, the “relative CpG methylation activity” value came to 1.09.

Turning to TATCGGCA, the “relative CpG methylation activity” value worked out at 1.95.

With CTCCGGCA, the “relative CpG methylation activity” value came out at 1.88.

For GTACGGGG, the “relative CpG methylation activity” value worked out at 1.6.

GTACGAGT: the “relative CpG methylation activity” value stood at 1.48.

With CGACGGCA, the “relative CpG methylation activity” value stood at 1.82.

Turning to TACCGCGG, the “relative CpG methylation activity” value was 0.374.

In the case of CAACGAGC, the “relative CpG methylation activity” value turned out to be 1.74.

With ATACGGCT, the “relative CpG methylation activity” value turned out to be 1.89.

Take GTACGAGC: the “relative CpG methylation activity” value was 1.83.

Take TCCCGGCA: the “relative CpG methylation activity” value turned out to be 1.62.

Consider CTACGATG, for which the “relative CpG methylation activity” value came out at 1.83.

On to CATCGAAC, for which the “relative CpG methylation activity” value was 1.6.

Regarding CAGCGCTG, the “relative CpG methylation activity” value stood at 0.635.

GACCGGCT: the “relative CpG methylation activity” value was 1.19.

As for ACACGATA, the “relative CpG methylation activity” value stood at 1.75.

In the case of CTACGACC, the “relative CpG methylation activity” value came out at 1.82.

CTTCGGGT: the “relative CpG methylation activity” value was 1.33.

Consider ATACGAGA, for which the “relative CpG methylation activity” value was found to be 1.82.

Take GGCCGACT: the “relative CpG methylation activity” value came out at 0.91.

On to TTCCGATG, for which the “relative CpG methylation activity” value came out at 1.47.

With TTACGAGA, the “relative CpG methylation activity” value was 1.84.

Regarding TCTCGGTT, the “relative CpG methylation activity” value is 0.917.

On to TTTCGGCC, for which the “relative CpG methylation activity” value worked out at 1.65.

On to CCACGGCA, for which the “relative CpG methylation activity” value was determined as 1.74.

CGGCGAAG: the “relative CpG methylation activity” value is 0.694.

As to ACCCGCGA, the “relative CpG methylation activity” value was determined as 0.371.

With ATACGGTG, the “relative CpG methylation activity” value was found to be 1.75.

On to CTACGGGA, for which the “relative CpG methylation activity” value came out at 1.91.

CTACGACT: the “relative CpG methylation activity” value was determined as 1.92.

For the sequence TACCGCTA, the “relative CpG methylation activity” value turned out to be 0.483.

For CCCCGGCG, the “relative CpG methylation activity” value amounted to 1.95.

In the case of TTTCGGGA, the “relative CpG methylation activity” value came to 1.79.

On to CTGCGGCC, for which the “relative CpG methylation activity” value came out at 1.22.

As to CACCGGCC, the “relative CpG methylation activity” value is 1.34.

Consider TCTCGAGA, for which the “relative CpG methylation activity” value came out at 1.96.

CGACGTGC: the “relative CpG methylation activity” value is 0.674.

AAACGGCT: the “relative CpG methylation activity” value turned out to be 1.82.

Turning to CCCCGGCC, the “relative CpG methylation activity” value is 1.77.

For GAGCGTAT, the “relative CpG methylation activity” value worked out at 0.648.

For the sequence TTCCGGGC, the “relative CpG methylation activity” value was 1.7.

Regarding CTACGCCA, the “relative CpG methylation activity” value was 1.78.

Regarding TTCCGAGA, the “relative CpG methylation activity” value turned out to be 1.6.

For CAACGTCA, the “relative CpG methylation activity” value turned out to be 1.15.

Consider ACACGATC, for which the “relative CpG methylation activity” value amounted to 1.75.

For ACACGGCA, the “relative CpG methylation activity” value worked out at 1.89.

In the case of TTCCGGTA, the “relative CpG methylation activity” value stood at 1.33.

Turning to CTACGGGG, the “relative CpG methylation activity” value came to 1.9.

In the case of TCTCGAGC, the “relative CpG methylation activity” value stood at 1.53.

Turning to GTACGGGT, the “relative CpG methylation activity” value amounted to 1.85.

Turning to ATCCGCCG, the “relative CpG methylation activity” value turned out to be 0.929.

Consider AGCCGAGC, for which the “relative CpG methylation activity” value was 1.24.

With CTACGACG, the “relative CpG methylation activity” value turned out to be 1.81.

Take CTACGGAA: the “relative CpG methylation activity” value worked out at 1.68.

Source of the values: the supplement of paper PMC7335073.
